{
  "source": "the supplement of paper PMC4466140",
  "data": [
    {"molecular_target": "AgAbp1", "test": "SPOT peptide array binding signal intensity (averaged, normalized) (arbitrary units (background-subtracted, floor 0; scale differs between SH3 domains)); higher = stronger binding of the SH3 domain to the peptide", "protocol": "(§1)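 GST-tagged SH3 domains from S. cerevisiae (Sc), A. gossypii (Ag), C. albicans (Ca) and S. pombe (Sp) were incubated at 10 ug/ml overnight at 4 C on cellulose SPOT membranes carrying 292 synthetic 15-mer peptides mined from the S. cerevisiae proteome (cysteines replaced by serines). Binding was detected with anti-GST antibody, HRP secondary and chemiluminescence, quantified with Genespotter, and reported as normalized spot intensities averaged over biological replicates.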", "values": [
      {"binder": "RRSKSLPITPKSIFN", "SPOT peptide array binding signal intensity": 47}
    ]},
    {"molecular_target": "AgBbc1", "test": "SPOT peptide array binding signal intensity (averaged, normalized) (arbitrary units (background-subtracted, floor 0; scale differs between SH3 domains)); higher = stronger binding of the SH3 domain to the peptide", "protocol": "as §1", "values": [
      {"binder": "RRSKSLPITPKSIFN", "SPOT peptide array binding signal intensity": 30.8}
    ]},
    {"molecular_target": "AgBem1-D1", "test": "SPOT peptide array binding signal intensity (averaged, normalized) (arbitrary units (background-subtracted, floor 0; scale differs between SH3 domains)); higher = stronger binding of the SH3 domain to the peptide", "protocol": "as §1", "values": [
      {"binder": "RRSKSLPITPKSIFN", "SPOT peptide array binding signal intensity": 374}
    ]},
    {"molecular_target": "AgBzz1-D1", "test": "SPOT peptide array binding signal intensity (averaged, normalized) (arbitrary units (background-subtracted, floor 0; scale differs between SH3 domains)); higher = stronger binding of the SH3 domain to the peptide", "protocol": "as §1", "values": [
      {"binder": "RRSKSLPITPKSIFN", "SPOT peptide array binding signal intensity": 59}
    ]},
    {"molecular_target": "AgBzz1-D2", "test": "SPOT peptide array binding signal intensity (averaged, normalized) (arbitrary units (background-subtracted, floor 0; scale differs between SH3 domains)); higher = stronger binding of the SH3 domain to the peptide", "protocol": "as §1", "values": [
      {"binder": "RRSKSLPITPKSIFN", "SPOT peptide array binding signal intensity": 25}
    ]},
    {"molecular_target": "AgCyk3", "test": "SPOT peptide array binding signal intensity (averaged, normalized) (arbitrary units (background-subtracted, floor 0; scale differs between SH3 domains)); higher = stronger binding of the SH3 domain to the peptide", "protocol": "as §1", "values": [
      {"binder": "RRSKSLPITPKSIFN", "SPOT peptide array binding signal intensity": 6.5}
    ]},
    {"molecular_target": "AgFus1", "test": "SPOT peptide array binding signal intensity (averaged, normalized) (arbitrary units (background-subtracted, floor 0; scale differs between SH3 domains)); higher = stronger binding of the SH3 domain to the peptide", "protocol": "as §1", "values": [
      {"binder": "RRSKSLPITPKSIFN", "SPOT peptide array binding signal intensity": 79.5}
    ]},
    {"molecular_target": "AgHof1", "test": "SPOT peptide array binding signal intensity (averaged, normalized) (arbitrary units (background-subtracted, floor 0; scale differs between SH3 domains)); higher = stronger binding of the SH3 domain to the peptide", "protocol": "as §1", "values": [
      {"binder": "RRSKSLPITPKSIFN", "SPOT peptide array binding signal intensity": 125}
    ]},
    {"molecular_target": "AgHse1", "test": "SPOT peptide array binding signal intensity (averaged, normalized) (arbitrary units (background-subtracted, floor 0; scale differs between SH3 domains)); higher = stronger binding of the SH3 domain to the peptide", "protocol": "as §1", "values": [
      {"binder": "RRSKSLPITPKSIFN", "SPOT peptide array binding signal intensity": 306}
    ]},
    {"molecular_target": "AgLsb1", "test": "SPOT peptide array binding signal intensity (averaged, normalized) (arbitrary units (background-subtracted, floor 0; scale differs between SH3 domains)); higher = stronger binding of the SH3 domain to the peptide", "protocol": "as §1", "values": [
      {"binder": "RRSKSLPITPKSIFN", "SPOT peptide array binding signal intensity": 1.5}
    ]},
    {"molecular_target": "AgLsb4", "test": "SPOT peptide array binding signal intensity (averaged, normalized) (arbitrary units (background-subtracted, floor 0; scale differs between SH3 domains)); higher = stronger binding of the SH3 domain to the peptide", "protocol": "as §1", "values": [
      {"binder": "RRSKSLPITPKSIFN", "SPOT peptide array binding signal intensity": 78.5}
    ]},
    {"molecular_target": "AgMyo5", "test": "SPOT peptide array binding signal intensity (averaged, normalized) (arbitrary units (background-subtracted, floor 0; scale differs between SH3 domains)); higher = stronger binding of the SH3 domain to the peptide", "protocol": "as §1", "values": [
      {"binder": "RRSKSLPITPKSIFN", "SPOT peptide array binding signal intensity": 0.5}
    ]},
    {"molecular_target": "AgNbp2", "test": "SPOT peptide array binding signal intensity (averaged, normalized) (arbitrary units (background-subtracted, floor 0; scale differs between SH3 domains)); higher = stronger binding of the SH3 domain to the peptide", "protocol": "as §1", "values": [
      {"binder": "RRSKSLPITPKSIFN", "SPOT peptide array binding signal intensity": 27}
    ]},
    {"molecular_target": "AgRvs167", "test": "SPOT peptide array binding signal intensity (averaged, normalized) (arbitrary units (background-subtracted, floor 0; scale differs between SH3 domains)); higher = stronger binding of the SH3 domain to the peptide", "protocol": "as §1", "values": [
      {"binder": "RRSKSLPITPKSIFN", "SPOT peptide array binding signal intensity": 0.667}
    ]},
    {"molecular_target": "AgSho1", "test": "SPOT peptide array binding signal intensity (averaged, normalized) (arbitrary units (background-subtracted, floor 0; scale differs between SH3 domains)); higher = stronger binding of the SH3 domain to the peptide", "protocol": "as §1", "values": [
      {"binder": "RRSKSLPITPKSIFN", "SPOT peptide array binding signal intensity": 2230}
    ]},
    {"molecular_target": "AgSla1-D1-D2", "test": "SPOT peptide array binding signal intensity (averaged, normalized) (arbitrary units (background-subtracted, floor 0; scale differs between SH3 domains)); higher = stronger binding of the SH3 domain to the peptide", "protocol": "as §1", "values": [
      {"binder": "RRSKSLPITPKSIFN", "SPOT peptide array binding signal intensity": 350}
    ]},
    {"molecular_target": "AgSla1-D3", "test": "SPOT peptide array binding signal intensity (averaged, normalized) (arbitrary units (background-subtracted, floor 0; scale differs between SH3 domains)); higher = stronger binding of the SH3 domain to the peptide", "protocol": "as §1", "values": [
      {"binder": "RRSKSLPITPKSIFN", "SPOT peptide array binding signal intensity": "≤ 0"}
    ]},
    {"molecular_target": "CaAbp1-D1", "test": "SPOT peptide array binding signal intensity (averaged, normalized) (arbitrary units (background-subtracted, floor 0; scale differs between SH3 domains)); higher = stronger binding of the SH3 domain to the peptide", "protocol": "as §1", "values": [
      {"binder": "RRSKSLPITPKSIFN", "SPOT peptide array binding signal intensity": 144}
    ]},
    {"molecular_target": "CaAbp1-D2", "test": "SPOT peptide array binding signal intensity (averaged, normalized) (arbitrary units (background-subtracted, floor 0; scale differs between SH3 domains)); higher = stronger binding of the SH3 domain to the peptide", "protocol": "as §1", "values": [
      {"binder": "RRSKSLPITPKSIFN", "SPOT peptide array binding signal intensity": 310}
    ]},
    {"molecular_target": "CaBbc1", "test": "SPOT peptide array binding signal intensity (averaged, normalized) (arbitrary units (background-subtracted, floor 0; scale differs between SH3 domains)); higher = stronger binding of the SH3 domain to the peptide", "protocol": "as §1", "values": [
      {"binder": "RRSKSLPITPKSIFN", "SPOT peptide array binding signal intensity": 103}
    ]},
    {"molecular_target": "CaBem1-D1", "test": "SPOT peptide array binding signal intensity (averaged, normalized) (arbitrary units (background-subtracted, floor 0; scale differs between SH3 domains)); higher = stronger binding of the SH3 domain to the peptide", "protocol": "as §1", "values": [
      {"binder": "RRSKSLPITPKSIFN", "SPOT peptide array binding signal intensity": 55}
    ]},
    {"molecular_target": "CaBzz1-D1", "test": "SPOT peptide array binding signal intensity (averaged, normalized) (arbitrary units (background-subtracted, floor 0; scale differs between SH3 domains)); higher = stronger binding of the SH3 domain to the peptide", "protocol": "as §1", "values": [
      {"binder": "RRSKSLPITPKSIFN", "SPOT peptide array binding signal intensity": 146}
    ]},
    {"molecular_target": "CaBzz1-D2", "test": "SPOT peptide array binding signal intensity (averaged, normalized) (arbitrary units (background-subtracted, floor 0; scale differs between SH3 domains)); higher = stronger binding of the SH3 domain to the peptide", "protocol": "as §1", "values": [
      {"binder": "RRSKSLPITPKSIFN", "SPOT peptide array binding signal intensity": 61}
    ]},
    {"molecular_target": "CaCyk3", "test": "SPOT peptide array binding signal intensity (averaged, normalized) (arbitrary units (background-subtracted, floor 0; scale differs between SH3 domains)); higher = stronger binding of the SH3 domain to the peptide", "protocol": "as §1", "values": [
      {"binder": "RRSKSLPITPKSIFN", "SPOT peptide array binding signal intensity": 13.5}
    ]},
    {"molecular_target": "CaFus1", "test": "SPOT peptide array binding signal intensity (averaged, normalized) (arbitrary units (background-subtracted, floor 0; scale differs between SH3 domains)); higher = stronger binding of the SH3 domain to the peptide", "protocol": "as §1", "values": [
      {"binder": "RRSKSLPITPKSIFN", "SPOT peptide array binding signal intensity": 368}
    ]},
    {"molecular_target": "CaHof1", "test": "SPOT peptide array binding signal intensity (averaged, normalized) (arbitrary units (background-subtracted, floor 0; scale differs between SH3 domains)); higher = stronger binding of the SH3 domain to the peptide", "protocol": "as §1", "values": [
      {"binder": "RRSKSLPITPKSIFN", "SPOT peptide array binding signal intensity": 1}
    ]},
    {"molecular_target": "CaHse1", "test": "SPOT peptide array binding signal intensity (averaged, normalized) (arbitrary units (background-subtracted, floor 0; scale differs between SH3 domains)); higher = stronger binding of the SH3 domain to the peptide", "protocol": "as §1", "values": [
      {"binder": "RRSKSLPITPKSIFN", "SPOT peptide array binding signal intensity": 1}
    ]},
    {"molecular_target": "CaLsb1", "test": "SPOT peptide array binding signal intensity (averaged, normalized) (arbitrary units (background-subtracted, floor 0; scale differs between SH3 domains)); higher = stronger binding of the SH3 domain to the peptide", "protocol": "as §1", "values": [
      {"binder": "RRSKSLPITPKSIFN", "SPOT peptide array binding signal intensity": 1}
    ]},
    {"molecular_target": "CaLsb4", "test": "SPOT peptide array binding signal intensity (averaged, normalized) (arbitrary units (background-subtracted, floor 0; scale differs between SH3 domains)); higher = stronger binding of the SH3 domain to the peptide", "protocol": "as §1", "values": [
      {"binder": "RRSKSLPITPKSIFN", "SPOT peptide array binding signal intensity": 57}
    ]},
    {"molecular_target": "CaMyo5", "test": "SPOT peptide array binding signal intensity (averaged, normalized) (arbitrary units (background-subtracted, floor 0; scale differs between SH3 domains)); higher = stronger binding of the SH3 domain to the peptide", "protocol": "as §1", "values": [
      {"binder": "RRSKSLPITPKSIFN", "SPOT peptide array binding signal intensity": 3}
    ]},
    {"molecular_target": "CaNbp2", "test": "SPOT peptide array binding signal intensity (averaged, normalized) (arbitrary units (background-subtracted, floor 0; scale differs between SH3 domains)); higher = stronger binding of the SH3 domain to the peptide", "protocol": "as §1", "values": [
      {"binder": "RRSKSLPITPKSIFN", "SPOT peptide array binding signal intensity": 128}
    ]},
    {"molecular_target": "CaRvs167", "test": "SPOT peptide array binding signal intensity (averaged, normalized) (arbitrary units (background-subtracted, floor 0; scale differs between SH3 domains)); higher = stronger binding of the SH3 domain to the peptide", "protocol": "as §1", "values": [
      {"binder": "RRSKSLPITPKSIFN", "SPOT peptide array binding signal intensity": 2.33}
    ]},
    {"molecular_target": "CaRvs167-3", "test": "SPOT peptide array binding signal intensity (averaged, normalized) (arbitrary units (background-subtracted, floor 0; scale differs between SH3 domains)); higher = stronger binding of the SH3 domain to the peptide", "protocol": "as §1", "values": [
      {"binder": "RRSKSLPITPKSIFN", "SPOT peptide array binding signal intensity": 8.25}
    ]},
    {"molecular_target": "CaSho1", "test": "SPOT peptide array binding signal intensity (averaged, normalized) (arbitrary units (background-subtracted, floor 0; scale differs between SH3 domains)); higher = stronger binding of the SH3 domain to the peptide", "protocol": "as §1", "values": [
      {"binder": "RRSKSLPITPKSIFN", "SPOT peptide array binding signal intensity": 353}
    ]},
    {"molecular_target": "CaSla1-D1-D2", "test": "SPOT peptide array binding signal intensity (averaged, normalized) (arbitrary units (background-subtracted, floor 0; scale differs between SH3 domains)); higher = stronger binding of the SH3 domain to the peptide", "protocol": "as §1", "values": [
      {"binder": "RRSKSLPITPKSIFN", "SPOT peptide array binding signal intensity": 1140}
    ]},
    {"molecular_target": "CaSla1-D3", "test": "SPOT peptide array binding signal intensity (averaged, normalized) (arbitrary units (background-subtracted, floor 0; scale differs between SH3 domains)); higher = stronger binding of the SH3 domain to the peptide", "protocol": "as §1", "values": [
      {"binder": "RRSKSLPITPKSIFN", "SPOT peptide array binding signal intensity": 0.5}
    ]},
    {"molecular_target": "ScAbp1", "test": "SPOT peptide array binding signal intensity (averaged, normalized) (arbitrary units (background-subtracted, floor 0; scale differs between SH3 domains)); higher = stronger binding of the SH3 domain to the peptide", "protocol": "as §1", "values": [
      {"binder": "RRSKSLPITPKSIFN", "SPOT peptide array binding signal intensity": 84}
    ]}
  ]
}
